The campaign covered roughly 5,500 compounds. About 2,000 (36%) were called active. Not shown: some 18% with an inconclusive outcome. Cut-off read from the data, not from the text of the source: active = normalized growth mostly below about 0.91 (no sharp cut-off); inconclusive = no clear call, values can overlap the other calls; inactive = mostly above about 0.92. This is one part of the list.
Assay: chemical genetic growth profiling, strain panel (AID 1159580);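 note: tested at 20 µM; growth read once vehicle control cultures reached saturation at 30 °C; 1 = growth at the plate median or of vehicle wells; lower values mean less growth of the strain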
Conditions: S. cerevisiae deletion strains, growth OD
[1] = locus YDL101C, strain DUN1, hits give low values
[2] = locus YHR030C, strain SLT2, hits give low values
[3] = locus YAL013W, strain DEP1, hits give low values
[4] = locus YDR150W, strain NUM1, hits give low values
[5] = locus YJR075W, strain HOC1, hits give low values
[6] = locus YPL241C, strain CIN2, hits give low values

Measured: normalized growth

CSC(=NNc1ccccc1)NC(=O)c1c(Cl)cccc1Cl
active: locus YLR113W, strain HOG1, hits give low values 0.738 | locus YPL256C, strain CLN2, hits give low values 0.814
inactive: locus YAR019C, strain CDC15, hits give low values 0.972 | locus YBL105C, strain PKC1, hits give low values 0.967 | locus YBR135W, strain CKS1, hits give low values 0.967 | locus YBR136W, strain MEC1, hits give low values 0.972 | locus YBR160W, strain CDC28, hits give low values 0.967 | locus YDL017W, strain CDC7, hits give low values 0.981 | locus YDL028C, strain MPS1, hits give low values 0.975 | [1] 0.974 | locus YDL108W, strain KIN28, hits give low values 0.963 | locus YDL132W, strain cdc53, hits give low values 0.98 | locus YDL214C, strain PRR2, hits give low values 0.89 | locus YDR052C, strain DBF4, hits give low values 0.975 | locus YDR054C, strain cdc34, hits give low values 0.961 | locus YDR226W, strain ADK1, hits give low values 0.969 | locus YDR477W, strain SNF1, hits give low values 0.923 | locus YER123W, strain YCK3, hits give low values 0.812 | locus YER133W, strain GLC7, hits give low values 0.918 | locus YFL009W, strain cdc4, hits give low values 0.972 | locus YFL029C, strain CAK1, hits give low values 0.958 | locus YFR003C, strain YPI1, hits give low values 0.971 | locus YFR019W, strain FAB1, hits give low values 0.904 | locus YFR028C, strain CDC14, hits give low values 0.967 | locus YGR040W, strain KSS1, hits give low values 0.887 | locus YGR052W, strain FMP48, hits give low values 0.951 | locus YGR092W, strain DBF2, hits give low values 0.82 | [2] 0.909 | locus YHR079C, strain IRE1, hits give low values 0.896 | locus YHR082C, strain KSP1, hits give low values 0.938 | locus YHR205W, strain SCH9, hits give low values 0.921 | locus YIL147C, strain SLN1, hits give low values 0.975 | locus YJL095W, strain BCK1, hits give low values 0.902 | locus YJL128C, strain PBS2, hits give low values 0.945 | locus YJL157C, strain FAR1, hits give low values 0.886 | locus YJR016C, strain ILV3, hits give low values 0.966 | locus YJR066W, strain TOR1 (second series), hits give low values 0.904 | locus YJR066W, strain TOR1, hits give low values 0.968 | locus YKL048C, strain ELM1, hits give low values 0.882 | locus YKL067W, strain YNK1, hits give low values 0.892 | locus YKL101W, strain HSL1, hits give low values 0.867 | locus YKL193C, strain SDS22, hits give low values 0.969 | locus YKL203C, strain TOR2, hits give low values 0.969 | locus YLR133W, strain CKI1, hits give low values 0.872 | locus YLR403W, strain SFP1, hits give low values 0.897 | locus YML070W, strain DAK1, hits give low values 0.806 | locus YMR001C, strain CDC5, hits give low values 0.965 | locus YMR205C, strain PFK2 (second series), hits give low values 0.887 | locus YMR277W, strain FCP1, hits give low values 0.975 | locus YNL006W, strain LST8, hits give low values 0.97 | locus YNL020C, strain ARK1, hits give low values 0.88 | locus YNL161W, strain CBK1, hits give low values 0.979 | locus YNL183C, strain NPR1, hits give low values 0.927 | locus YNL207W, strain RIO2, hits give low values 0.97 | locus YNL222W, strain SSU72, hits give low values 0.961 | locus YNL307C, strain MCK1 (second series), hits give low values 0.817 | locus YOL078W, strain AVO1, hits give low values 0.968 | locus YOL136C, strain PFK27, hits give low values 0.842 | locus YOR061W, strain CKA2, hits give low values 0.798 | locus YOR119C, strain RIO1, hits give low values 0.961 | locus YOR231W, strain MKK1, hits give low values 0.82 | locus YOR329C, strain SCD5, hits give low values 0.976 | locus YPL031C, strain PHO85, hits give low values 0.917 | locus YPL153C, strain RAD53, hits give low values 0.91 | locus YPL204W, strain HRR25, hits give low values 0.906 | locus YPL209C, strain IPL1, hits give low values 0.972 | locus YPR025C, strain CCL1, hits give low values 0.968 | locus YPR106W, strain ISR1, hits give low values 0.955 | locus YPR111W, strain DBF20, hits give low values 0.948 | strain NNK1, hits give low values 0.964 | strain TSCII, hits give low values 0.968

NC(N)=NC(=O)Cc1c(Cl)cccc1Cl
inactive: [3] 1.01 | locus YAL040C, strain CLN3, hits give low values 0.979 | locus YCL061C, strain MRC1 (second series), hits give low values 1 | [4] 0.997 | locus YDR363W, strain ESC2, hits give low values 0.997 | locus YER002W, strain NOP16, hits give low values 1.04 | [5] 1 | locus YNL175C, strain NOP13, hits give low values 0.996 | locus YNL197C, strain WHI3, hits give low values 1.02 | locus YNL224C, strain SQS1, hits give low values 0.971 | locus YOR083W, strain WHI5 (second series), hits give low values 1.01 | [6] 1

CSC(=NC(=O)c1c(Cl)cccc1Cl)SC
inactive: [4] 0.992 | locus YMR263W, strain SAP30, hits give low values 0.931 | locus YNL128W, strain TEP1, hits give low values 0.928 | locus YPL055C, strain LGE1, hits give low values 0.919
active: [3] 0.886 | locus YBR229C, strain ROT2, hits give low values 0.856 | [1] 0.866 | locus YDL134C, strain PPH21, hits give low values 0.782 | locus YEL061C, strain CIN8, hits give low values 0.781 | locus YGR078C, strain PAC10, hits give low values 0.912 | [2] 0.194 | locus YHR087W, strain rtc3, hits give low values 0.896 | locus YJL187C, strain SWE1, hits give low values 0.82 | locus YJR043C, strain POL32, hits give low values 0.904 | [5] 0.776 | locus YLR039C, strain RIC1, hits give low values 0.284 | locus YLR058C, strain SHM2 (second series), hits give low values 0.924 | locus YLR085C, strain ARP6, hits give low values 0.332 | locus YLR262C, strain YPT6, hits give low values 0.275 | locus YML094W, strain GIM5, hits give low values 0.85 | locus YMR219W, strain ESC1, hits give low values 0.932 | locus YMR307W, strain GAS1, hits give low values 0.177 | locus YNL153C, strain GIM3, hits give low values 0.852 | locus YNL298W, strain CLA4 (second series), hits give low values 0.636 | locus YNL322C, strain KRE1, hits give low values 0.925 | locus YNR030W, strain Alg12, hits give low values 0.747 | locus YOL006C, strain TOP1, hits give low values 0.541 | [6] 0.663 | locus YPR135W, strain CTF4, hits give low values 0.313
